Screening results: PubChem, several laboratories
Sampled rows, rich in hits. Any-hit rate of the full collection: about 27%.
CYP2C19 act: activators of human cytochrome P450 2C19 | 96,000 tested, under 10 active | activation factor at 5 µM | recombinant CYP2C19, luciferin-H EGE luminescence; stronger effect = higher value; 0 = fully inhibited enzyme, 1 = untreated enzyme | P33261;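 active = activation factor of at least 2 at 5 µM in the primary screen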
sEH activator: increases human soluble epoxide hydrolase activity; P34913; purified human sEH enzymatic activity, activator screen; activation, % at 2 µM; 0.04% of 91,000 active; AID 717; in the data active = activation above about 37%
sEH inh: soluble epoxide hydrolase (human) inhibition | P34913 | recombinant human sEH enzymatic activity assay | inhibition, % at 2 µM | 0.34% of 91,000 active; in the data active = inhibition above about 80%
CYP2C9 inhib: inhibitors of human CYP2C9. P11712. CYP2C9 Supersomes, luciferin-H conversion, luminescence. inhibition, % at 5 µM. 20% of 96,000 active. AID 777;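 active = blocking of liver enzyme CYP2C9 beyond about 50% at 5 µM, limit read from the data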
Target sequence (P11712 whole entry, looked up): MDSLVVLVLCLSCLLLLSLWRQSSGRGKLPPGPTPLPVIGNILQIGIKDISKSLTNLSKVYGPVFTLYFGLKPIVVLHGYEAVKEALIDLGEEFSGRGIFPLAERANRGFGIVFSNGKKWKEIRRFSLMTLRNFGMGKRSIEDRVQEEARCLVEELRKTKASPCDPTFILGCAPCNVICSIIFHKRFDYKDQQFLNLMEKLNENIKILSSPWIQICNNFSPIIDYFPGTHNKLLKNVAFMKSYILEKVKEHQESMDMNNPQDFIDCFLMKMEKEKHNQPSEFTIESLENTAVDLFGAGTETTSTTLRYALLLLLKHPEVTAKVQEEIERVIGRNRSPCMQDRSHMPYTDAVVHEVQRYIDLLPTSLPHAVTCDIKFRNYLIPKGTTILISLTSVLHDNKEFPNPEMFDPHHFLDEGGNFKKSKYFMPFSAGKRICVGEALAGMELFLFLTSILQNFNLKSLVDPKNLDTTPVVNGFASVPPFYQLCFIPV
CYP2C19 inh: human CYP2C19 inhibition; inhibition, % at 5 µM; 21% of 96,000 active; AID 778; CYP2C19 Supersomes, luciferin-H EGE luminescence, 30 min; P33261;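 active = CYP2C19 inhibition above a set limit at 5 µM in the primary screen, cut at about 50% in these data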
CYP2C9 activ: activators of human CYP2C9; P11712; activation factor at 5 µM; recombinant CYP2C9, luciferin-H conversion, luminescence; stronger effect = higher value; factor 1 = untreated enzyme, 0 = blocked; 1.4% of 96,000 active; AID 1024;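 active = activation factor of 2 or more for CYP2C9 at a 5 µM dose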
Each line names hits and unclear results; the compound was inactive in the other large screens.

Cc1cc(C(C)(C)C)oc1C(=O)N(CC(=O)NC1CCCC1)Cc1ccccc1Cl	CYP2C9 inhib 54.2
CSCCC(NC(=O)c1ccccc1)C(=O)NCc1ccco1 (stereo unspecified)	none
N#CC1=C(SCc2ccccc2)NC2=C(C(=O)CCC2)C1c1ccc2c(c1)OCO2 (stereo unspecified)	none (no result: sEH activator, sEH inh)
COc1ccc(CC(=O)NCc2ccc3c(c2)OCO3)cc1	CYP2C9 inhib 69, CYP2C19 inh 97
CNc1oc(-c2ccccc2Cl)nc1C#N	none
c1cc(CNc2ccc3c(c2)OCO3)ccn1	CYP2C9 inhib 63, CYP2C19 inh 71
CCN1C=C(C(=O)OC)C(c2cccc(C)c2)C(C(=O)OC)=C1	CYP2C9 inhib 74, CYP2C19 inh 70 (no result: sEH activator, sEH inh)
O=C(O)C1C2CCC(O2)C1C(=O)NCc1ccncc1 (stereo unspecified)	none
CCSC1=C(C#N)C(c2ccc3c(c2)OCO3)C2=C(CCCC2=O)N1 (stereo unspecified)	CYP2C9 inhib 67, CYP2C19 inh 85
CC1CCc2c(sc(NC(=O)CN3CCN(C(=O)c4ccco4)CC3)c2C#N)C1 (stereo unspecified)	none
Cc1ccc(-c2ccc(S(=O)(=O)N3CCN(C)CC3)cc2)cc1	CYP2C9 inhib 52 (no result: sEH activator, sEH inh)
Fc1cccc(Cl)c1-c1nnc2ccc(N3CCOCC3)nn12	none
COC(=O)C1=C(N)c2c(F)cccc2C1(C#N)c1ccc(F)cc1 (stereo unspecified)	CYP2C19 inh 66
COCCOC(=O)c1c(C)nc(SCC(=O)Nc2ccc(OC)cc2)c(C#N)c1-c1ccco1	CYP2C9 inhib 54.0
O=c1c2ccccc2c(-c2ccccc2)nn1-c1ccc(Cl)c(Cl)c1	none
COc1ccccc1NC(=O)CSc1nc(N)cc(N)n1	CYP2C19 inh 72
CCOC(=O)c1cnc(SCC(=O)Nc2ccc(N3CCOCC3)c(Cl)c2)nc1N	CYP2C9 inhib 81
COc1ccc(CCNC(=O)c2ccn[nH]2)cc1OC	none (no result: sEH activator, sEH inh)
Cc1ccc(S(=O)(=O)NC(=O)c2cc(C)n(-c3cc(S(=O)(=O)N4CCOCC4)ccc3N3CCCC3)c2C)cc1	none
COc1ccc(C(=O)COC(=O)[C@H](C)Nc2ccc(C(F)(F)F)cc2[N+](=O)[O-])c(OC)c1	none
CC(NC(=O)C1(C)CC1(Br)Br)C(C)(C)C (stereo unspecified)	none
c1ccc(CCn2c3ccccc3c3nnc(SCc4ccc5nonc5c4)nc32)cc1	none
O=C(NCC12CC3CC(CC(C3)C1)C2)c1nn2c(c1Cl)NC(c1ccco1)CC2C(F)(F)F (stereo unspecified)	none
CCOC(=O)c1cccc(Nc2nc(-c3cccnc3)nc3ccccc23)c1	CYP2C9 inhib 88.0, CYP2C19 inh 73.7
COC(=O)CCCCCC(CCC(=O)OC)NC(C)=O (stereo unspecified)	none
Cc1ccc(CN2C(=O)C(C)(C)Oc3ccc(C(=O)N4CCCCC4)cc32)cc1	CYP2C9 inhib 57
CCN(CC)S(=O)(=O)c1cc([N+](=O)[O-])ccc1NNC(=O)Nc1ccccc1OC	CYP2C9 inhib 63, CYP2C19 inh 51
CC(=O)c1ccc(NC(=O)Oc2ccccc2)cc1	CYP2C19 inh 54.1
CCCCCCCCCCS(=O)(=O)N/N=C/c1ccc([N+](=O)[O-])cc1	none
CC1CCN(C(=O)c2ccc3c(c2NCCO)C(=O)c2ccccc2C3=O)CC1	CYP2C19 inh 81.1
NS(=O)(=O)c1ccc(NC(=O)CSc2nnc(Cc3cccs3)n2-c2ccccc2)cc1	none
COc1ccc2ccc(Oc3ncccn3)cc2c1	none
COc1ccc(OC)c(C2CC(=O)N3CN(c4ccc(C)c(Cl)c4)CSC3=C2C#N)c1 (stereo unspecified)	CYP2C9 inhib 96.2, CYP2C19 inh 54.0
CCC(C(=O)O/N=C(\N)c1cccc(C)c1)c1ccccc1 (stereo unspecified)	none
O=C(CCCCCN1C(=O)c2ccccc2C1=O)Nc1ccccc1	CYP2C9 inhib 58, CYP2C19 inh 64
CCCCCOc1ccc(NC(=O)CCCC(=O)O)cc1	none
Fc1ccccc1N1CCN(C(c2ccncc2)c2nnnn2C2CCCC2)CC1 (stereo unspecified)	CYP2C9 inhib 64.5, CYP2C19 inh 85.6 (no result: sEH activator, sEH inh)
Cc1nc(NCC2CCCO2)c2nnn(Cc3ccccc3)c2n1 (stereo unspecified)	none
COc1ccccc1OCCNC(=O)c1ccc(S(=O)(=O)N(C)C)cc1	none
COc1ccc(CN(CC(=O)NCc2ccco2)C(=O)CCC(=O)Nc2nccs2)cc1	none (no result: CYP2C19 act, CYP2C9 inhib, CYP2C19 inh, CYP2C9 activ)
O=c1c2ccccc2nc(SCc2nnc(-c3ccccc3Br)o2)n1-c1ccccc1	none (no result: CYP2C19 act, CYP2C9 inhib, CYP2C19 inh, CYP2C9 activ)
Cc1ccc(Nc2nc(N)nc(CSc3nccn3C)n2)cc1	none
Cc1nn(-c2ccccc2)c(N)c1C(O)(CSc1nccn1C)C(F)(F)F (stereo unspecified)	CYP2C9 inhib 86.8, CYP2C19 inh 92.7
C=C(C)CNC(=S)N/N=C(\C)c1ccc(-n2ccnc2)cc1	CYP2C9 inhib 100, CYP2C19 inh 100
O=C(CSc1cc(Cl)ccc1Cl)NCC1CCCO1 (stereo unspecified)	CYP2C19 inh 74, CYP2C9 activ 3.2
O=C(CCSc1nc(-c2ccco2)cc(C(F)(F)F)n1)NCc1cccs1	none (no result: CYP2C19 act, CYP2C9 inhib, CYP2C19 inh, CYP2C9 activ)
Cc1cc2ccccc2n1CCNC(=O)C1CCCCC1	CYP2C19 inh 68
C=CCN1C(c2ccccc2)=CS/C1=C(\C#N)c1nnc2n1CCCCC2	CYP2C19 inh 83.1 (no result: sEH activator, sEH inh)
COc1ccc(S(=O)(=O)N(C)CC(=O)NC2CCCCC2)cc1OC	none
COc1cc(C2NC(=O)NC(C)=C2C(=O)OCc2ccccc2)ccc1O (stereo unspecified)	none (no result: sEH activator, sEH inh)
O=c1c2ccccc2nnn1CSc1nnc2ccccn12	none
CC12C(=O)N(c3nccs3)C(=O)C1C1C=CC2C1 (stereo unspecified)	CYP2C19 inh 65
COC(=O)c1ccc(NC(=O)CNC(=O)C2CCCCC2)cc1	none
CCOc1ccc(S(=O)(=O)N(CC(=O)N/N=C/c2ccc(-c3ccc([N+](=O)[O-])cc3)o2)c2ccccc2)cc1	CYP2C9 inhib 62
CCOC(=O)N1CCC(N2CCN(S(=O)(=O)c3ccc4ccccc4c3)CC2)CC1	CYP2C9 activ 2.2
O=c1c2ccccc2c2ccccc2c(=O)n1Cc1cccnc1	none (no result: sEH activator, sEH inh)
CON(C)c1nc(OCCNC(=O)COc2ccc(Cl)cc2C)nc(N(C)C)n1	CYP2C9 inhib 51.3
Cc1cccc(N(CC(=O)NCCC2=CCCCC2)S(C)(=O)=O)c1C	CYP2C9 inhib 95.1, CYP2C19 inh 55.6
O=C(COc1ccc2c(c1)OCO2)NC12CC3CC(CC(C3)C1)C2	CYP2C9 inhib 74.6, CYP2C19 inh 93.8
COC(=O)C1(CO)NC(c2cccs2)C2C(=O)N(c3ccccc3)C(=O)C21 (stereo unspecified)	none
Cc1cccc(OCc2nc(C#N)c(N3CC(C)CC(C)C3)o2)c1 (stereo unspecified)	CYP2C9 inhib 78, CYP2C19 inh 82 (no result: sEH activator, sEH inh)
CCCCNC(=O)CC(C(=O)N1CCc2ccccc21)n1ccnc1 (stereo unspecified)	CYP2C19 inh 74
